Source: PubChem BioAssay
Several values for one entry are separate records, joined by “and”; a condition that tells them apart may be missing. Identical values can stand only once. Activity calls are given as the source filed them.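 Rule for the calls, unless noted: active = compounds whose cell count with miR-34 switched on is under 0.7 times the count with it off; inactive = the rest.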 Residues, ends and D or L forms follow the SMILES beside them.

Key:
[1] = EMT-state selective cytotoxicity in co-culture – imaging, PC-3E GFP, TEM4-18 mCherry, primary screen (AID 1345086;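 active = compounds killing one labelled cell type while sparing the other, by normalised counts and ratio limits, not self-fluorescent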;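 for all read-outs here: cells exposed to compound for 72 h before imaging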;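 for red/green cell ratio (normalised): normalised mesenchymal count divided by normalised epithelial count so high means epithelial killing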); settings: PC-3E GFP / TEM4-18 mCherry co-culture, imaging cell counts, at 1 µM; for red/green cell ratio (normalised): actives lie on both sides, counts scaled to control wells, 1 = unselective
[2] = viability loss with induced miR-34 in A549 – imaging, A549 dox-inducible miR-34, nuclei and caspase counts, primary screen (AID 1347080); settings: A549 miR-34 inducible, Hoechst nuclei count, 48 h
[3] = target: NAD(+) hydrolase SARM1 (Homo sapiens) (UniProt Q6SZW1); assay: blocking NAD cleavage by SARM1 SAM-TIR – cell lysate, NAD-Glo luminescence (AID 1508614;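 active = compound whose remaining NAD level is above about 45 nM, limit read from the data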;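 note: higher remaining NAD means stronger inhibition of SARM1 NADase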); settings: SAM-TIR HEK293T lysate NADase, at 1 µM, stronger effect = higher value
[4] = MELAS cybrid and Rieske KO viability enhancers – cell-based, MELAS cybrids, Rieske KO mouse fibroblasts, CellTiter-Glo, primary screen (AID 1508586;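 active = mean z-score across replicates of 1.96 or higher in either the MELAS or the Rieske mutant cell line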;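 note: z relative to plate mean and SD of compound and empty wells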); settings: low glucose
[5] = galactose survival enhancers in mitochondrial complex I cybrids – cell-based, galactose medium, ATP luminescence, primary screen (AID 1645843;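 active = z-score of at least 1.8 in each of two replicates, scored against plate mean and spread of sample wells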;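 note: positive z means more ATP and so rescue of galactose-driven cybrid death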); settings: complex I mutant cybrid cells, 72 h, stronger effect = higher value
[6] = compounds altering viability of human ES cells (AID 493140; call rule not given here;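 note: cells exposed to compounds for four days before counting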); settings: human embryonic stem cell survival screen; stronger effect = higher value
[7] = P. berghei load reduction in hepatocytes – cell-based, HepG2, luciferase luminescence, HepG2 viability, primary screen (AID 624349; in the data active = parasite load remaining mostly below about 12%, no sharp cut-off; inactive = mostly above about 10%;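 note: 100% = mean of DMSO negative control wells on the same plate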); settings: P. berghei liver stage in HepG2, luciferase luminescence, concentration not given here; parasite load remaining: stronger effect = lower value; viability: measured here: HepG2 viability without parasites
[8] = measured here: epithelial PC-3E GFP cell survival
[9] = measured here: mesenchymal TEM4-18 mCherry cell survival
[10] = stronger effect = lower value, cell number ratio, induced over uninduced
[11] = measured here: relative caspase fold change +Dox/-Dox
[12] = measured here: total cells with miR-34 induction, stronger effect = lower value
[13] = measured here: total cells without miR-34 induction
[14] = MELAS cybrid survival, CellTiter-Glo 48 h, stronger effect = higher value
[15] = Rieske KO mouse fibroblast survival, CellTiter-Glo 72 h

NAD(+) hydrolase SARM1 (Homo sapiens), sequence (Q6SZW1 whole entry, looked up): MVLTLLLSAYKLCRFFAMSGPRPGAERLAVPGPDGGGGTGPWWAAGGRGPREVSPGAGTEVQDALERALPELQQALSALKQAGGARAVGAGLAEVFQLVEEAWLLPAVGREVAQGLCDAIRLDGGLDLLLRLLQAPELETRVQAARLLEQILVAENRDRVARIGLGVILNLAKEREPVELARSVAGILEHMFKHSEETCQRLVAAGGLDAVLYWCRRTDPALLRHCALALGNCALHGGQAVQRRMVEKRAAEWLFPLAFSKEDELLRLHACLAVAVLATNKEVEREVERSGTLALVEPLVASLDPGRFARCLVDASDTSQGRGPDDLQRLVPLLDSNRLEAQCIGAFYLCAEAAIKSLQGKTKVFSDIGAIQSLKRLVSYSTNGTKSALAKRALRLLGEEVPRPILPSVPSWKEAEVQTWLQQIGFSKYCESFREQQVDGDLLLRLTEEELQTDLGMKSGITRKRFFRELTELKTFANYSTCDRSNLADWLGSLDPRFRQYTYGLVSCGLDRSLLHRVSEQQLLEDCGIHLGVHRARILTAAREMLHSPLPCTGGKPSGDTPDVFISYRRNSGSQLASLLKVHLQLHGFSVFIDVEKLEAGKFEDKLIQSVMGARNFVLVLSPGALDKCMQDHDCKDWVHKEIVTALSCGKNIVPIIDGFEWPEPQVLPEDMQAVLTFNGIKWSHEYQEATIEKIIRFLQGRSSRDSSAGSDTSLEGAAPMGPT

Structure (SMILES)	red/green cell ratio (normalised) [1]	normalised cell number [1, 8]	normalised cell number [1, 9]	fold change [2, 10]	fold change [2, 11]	cell count [2, 12]	cell count [2, 13]	remaining NAD [3]	z-score [4, 14]	z-score [4, 15]	z-score [5]	survival [6]	parasite load remaining [7]	viability [7]
O=C1C2CC3CC1CC(O)(C3)C2	0.85 (inactive)	1.16	0.99	0.951 (inactive)	0.928	9100	9570	10 nM (inactive)						
Nc1ccn(C2CSC(CO)O2)c(=O)n1 (centres undefined)	1 (inactive)	1.14	1.13	0.986 (inactive) and 0.882 (inactive)	1.5 and 0.897	10000 and 7840	10200 and 8880		-0.261 (inactive)	0.414	1.16 (inactive)			
CCC(=O)O[C@H](CC(=O)O)C[N+](C)(C)C	1.18 (inactive)	1.03	1.22	0.986 (inactive)	0.77	8930	9060	10 nM (inactive)						
Cc1c(O)c(=O)n(-c2ccccc2)n1C	0.78 (inactive)	1.09	0.85	0.946 (inactive)	1.41	8310	8790		0.46 (inactive)	-0.0513		23.9 (inactive)	37.6% (inactive) and 51.4% (inactive)	95.8% and 94.4%
C[N+](C)(CCOc1ccccc1)Cc1ccccc1	0.65 (inactive)	1.19	0.77	0.899 (inactive) and 0.879 (inactive)	1.23 and 5.07	9230 and 11800	10300 and 13400	10 nM (inactive)	0.608 (inactive)	0.271			72.5% (inactive) and 56.2% (inactive)	93.8% and 115%
CC(=O)Oc1cccc(C)c1	1.03 (inactive)	0.86	0.89	0.912 (inactive)	1.13	8300	9090	10 nM (inactive)						
NC(=O)C(c1ccccc1)(c1ccccc1)C1CCN(CCc2ccc3c(c2)CCO3)C1 (centres undefined)	1.14 (inactive)	1.01	1.15	0.961 (inactive) and 0.867 (inactive) and 0.884 (inactive)	1.17 and 0.544 and 0.774	7990 and 7300 and 7280	8310 and 8420 and 8230		0.59 (inactive) and -0.239 (inactive)	0.395 and -0.187	-0.58 (inactive)			
CC1(O)CCOC(=O)C1 (centres undefined)	1.07 (inactive)	0.95	1.02	0.969 (inactive)	0.886	8270	8540		-0.827 (inactive)	-0.633			86.9% (inactive)	107%
CC1(C)C(C=C(Cl)Cl)C1C(=O)OCc1cccc(Oc2ccccc2)c1 (centres undefined)	0.81 (inactive)	1.23	1	0.928 (inactive)	0.968	8290	8930	10 nM (inactive)						
C=CCOC(Cn1ccnc1)c1ccc(Cl)cc1Cl (centres undefined)	1.13 (inactive)	1.28	1.45	0.977 (inactive) and 1.23 (inactive)	0.912 and 0.451	7830 and 4360	8020 and 3550	10 nM (inactive)	-0.315 (inactive)	-1.27		5.75 (inactive)	62.3% (inactive) and 49.7% (inactive)	79.2% and 101%
C[C@H](N[C@@H](CCc1ccccc1)C(=O)O)C(=O)N1Cc2ccccc2C[C@H]1C(=O)O	0.82 (inactive)	1.1	0.91	0.868 (inactive)	0.983	8350	9630	10 nM (inactive)						
COc1cc(-c2ccc(N=Nc3ccc4c(S(=O)(=O)O)cc(S(=O)(=O)O)c(N)c4c3O)c(OC)c2)ccc1N=Nc1ccc2c(S(=O)(=O)O)cc(S(=O)(=O)O)c(N)c2c1O	1.11 (inactive)	1.16	1.29	0.857 (inactive)	0.848	8930	10400		-1.41 (inactive)	-1.32		5.92 (inactive)	77.2% (inactive) and 55.6% (inactive)	74.5% and 64.2%
CC(C)[C@H](NC(=O)[C@H](CC(=O)O)NC(=O)[C@H](CCCCN)NC(=O)[C@@H](N)CCCN=C(N)N)C(=O)N[C@@H](Cc1ccc(O)cc1)C(=O)O (H-RKDVY-OH)	0.91 (inactive)	1.09	0.99	0.895 (inactive)	0.732	8230	9190	10 nM (inactive)						
CC(C)Nc1ncccn1	0.89 (inactive)	1.16	1.03	0.885 (inactive)	0.978	8370	9450	10 nM (inactive)						
O=C(O)C1CSCN1 (centres undefined)	0.88 (inactive)	1.25	1.1	0.957 (inactive)	0.618	9140	9550	10 nM (inactive)						
CCOC(=O)COc1ccc2c(=O)cc(-c3ccccc3)oc2c1	0.96 (inactive)	0.88	0.85	0.922 (inactive)	0.974	8170	8860	10 nM (inactive)						
O=C(Nc1ccccc1)c1ccccc1O	1 (inactive)	1.39	1.39	0.912 (inactive) and 0.877 (inactive)	0.72 and 3.66	7720 and 10000	8460 and 11400	10 nM (inactive)	-0.183 (inactive)	-0.206			67.6% (inactive)	101%
